# ± gives the standard deviation of the averaged measurements.
# Compound: CCOC(C)=O [ethyl acetate]
# Test: control-subtracted net OSN firing rate; higher = stronger neuronal activation
# Details: odorant dilution (vol/vol): 1/100
# Method: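 Single sensillum recordings from olfactory sensory neurons. The neurons sit in the maxillary palp or antennal sensilla of D. melanogaster (wild type, mutants, or at1 empty-neuron lines expressing Or42a homologs or the A181D S307P mutant) and of four Scaptomyza species. Each odorant was given as a 1 s pulse from 20 µl loaded on filter paper at 1:100 vol/vol, diluted in mineral oil (γ-hexalactone in DMSO). Spikes were counted in a 0.5 s window starting 0.2 s after onset, background was subtracted, the count was doubled, and the mean solvent-control response was subtracted.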
row,Target,control-subtracted net OSN firing rate [spikes/s]
1,S. pallida pb2a-like,7.33 ± 11
2,S. flava pb2b-like,0.333 ± 7.3
3,Canton-S (D. melanogaster) pb1b,-7.33 ± 9.6
4,Canton-S (D. melanogaster) pb3b,0.333 ± 9.4
5,S. flava pb3b-like,0.333 ± 9.7
6,Canton-S (D. melanogaster) pb1a,89.1 ± 27
7,S. pallida pb1b-like,-12.7 ± 9.3
8,Canton-S (D. melanogaster) pb2b,4 ± 6.4
9,S. flava pb1a-like,61.7 ± 23
10,Canton-S (D. melanogaster) pb2a,4.57 ± 6.5
11,S. hsui pb2b-like,53 ± 37
12,S. hsui pb3b-like,-2.33 ± 2.3
13,S. hsui pb1a-like,98.3 ± 21
14,S. flava pb2a-like,-1.67 ± 5.7
15,S. flava pb1b-like,-6.33 ± 12
16,S. flava pb3a-like,6.67 ± 11
17,S. hsui pb1b-like,-16.7 ± 9.4
18,Canton-S (D. melanogaster) pb3a,1.33 ± 8.4
19,S. hsui pb2a-like,8 ± 5.1
20,S. pallida pb3b-like,28.7 ± 25
21,S. pallida pb1a-like,80.3 ± 20
22,S. pallida pb3a-like,8.67 ± 14
23,S. hsui pb3a-like,-4.33 ± 11
24,S. pallida pb2b-like,9.33 ± 10

# — the supplement of paper PMC11482750
